# About 110 (0.055%) of roughly 200,000 compounds were called active. The full list was thinned out, with actives kept by preference. A number with no mark means an inactive call. Rule as the data show it: active = inhibition above about 50%; inactive = the rest.
# Biological target: Serine/threonine-protein kinase D1 (Homo sapiens) (UniProt Q15139)
# Assay: protein kinase D1 activity blockers – biochemical, fluorescence polarization (AID 797)
# Details: PKD1 kinase fluorescence polarization assay; stronger effect = higher value; concentration not given here
# Chain of Serine/threonine-protein kinase D1 (Homo sapiens) (Q15139 whole entry, looked up): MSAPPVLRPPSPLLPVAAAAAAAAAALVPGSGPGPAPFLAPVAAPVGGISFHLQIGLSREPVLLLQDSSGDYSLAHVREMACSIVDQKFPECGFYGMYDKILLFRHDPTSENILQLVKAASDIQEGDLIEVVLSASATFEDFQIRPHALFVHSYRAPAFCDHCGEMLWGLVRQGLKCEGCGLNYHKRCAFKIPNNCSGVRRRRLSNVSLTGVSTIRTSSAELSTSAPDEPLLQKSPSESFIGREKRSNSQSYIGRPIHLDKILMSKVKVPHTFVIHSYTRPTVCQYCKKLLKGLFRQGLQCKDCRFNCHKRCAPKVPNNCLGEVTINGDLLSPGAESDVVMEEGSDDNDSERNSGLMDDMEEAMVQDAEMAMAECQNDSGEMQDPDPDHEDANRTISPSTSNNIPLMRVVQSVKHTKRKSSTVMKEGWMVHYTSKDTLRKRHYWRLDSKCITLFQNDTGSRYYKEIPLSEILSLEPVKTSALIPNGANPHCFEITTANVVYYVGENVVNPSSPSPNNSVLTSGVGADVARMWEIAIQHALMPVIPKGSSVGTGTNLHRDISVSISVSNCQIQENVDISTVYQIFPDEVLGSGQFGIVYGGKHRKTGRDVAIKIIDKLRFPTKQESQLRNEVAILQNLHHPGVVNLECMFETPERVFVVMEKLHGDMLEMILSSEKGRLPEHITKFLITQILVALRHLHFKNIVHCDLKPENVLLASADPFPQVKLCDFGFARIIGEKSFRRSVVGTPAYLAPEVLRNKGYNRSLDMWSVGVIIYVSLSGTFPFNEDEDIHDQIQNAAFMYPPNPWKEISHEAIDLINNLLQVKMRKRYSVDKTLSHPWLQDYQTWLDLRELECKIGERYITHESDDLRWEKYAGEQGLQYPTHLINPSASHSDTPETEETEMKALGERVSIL
row,SMILES,inhibition
1,Cc1cc(C)c(C#N)c(SCC(=O)NN2CC(=O)N(c3ccccc3F)CC2=O)n1,-3.74%
2,Cc1scc(C(=O)NNC(=S)NCc2ccccc2)c1C,-7.68%
3,CN(CC(=O)Nc1ccccc1F)CC(=O)Nc1ccccc1Br,-7.89%
4,CC(C)NC(=S)N1CCN(C(c2ccccc2)c2ccccc2)CC1,3.7%
5,CC(C)N1CCC(=NNc2ccc([N+](=O)[O-])cc2S(=O)(=O)N2CCOCC2)CC1,-0.4%
6,O=C(CSc1ccc(-c2cccs2)nn1)Nc1ccccc1F,2.17%
7,Cn1nccc1CNC(=O)c1ccnn1C,-0.52%
8,CCOc1ccc(-n2c(SCC(=O)NC3CCS(=O)(=O)C3)nnc2-c2cccnc2)cc1 (stereo not given),0.66%
9,O=C1/C(=C/c2cccs2)CCC1C1CCCC1 (stereo not given),-1.44%
10,Cc1cccc(C(=O)OC(C)CN2CCN(C)CC2)c1 (stereo not given),1.4%
11,Cc1ccc(NC(=O)C2CCCN(S(=O)(=O)c3c(C)noc3C)C2)c(C)c1 (stereo not given),72.5% (active)
12,CN1CCN(C(=O)C2=C[C@H](c3ccc4c(c3)OCO4)C[C@H](OCc3ccc(CO)cc3)O2)CC1,-5.9%
13,COC(=O)c1ccccc1SC1CC(=O)N(c2cccc(C)c2)C1=O (stereo not given),-3.82%
14,COC(=O)c1ccc(OCC(O)CN(CCO)CC(O)Cn2ccc3ccccc32)cc1 (stereo not given),3.96%
15,CCC(=O)Nc1ccc(C(=O)N2CCN(C(=O)c3ccco3)CC2)cc1,2.96%
16,O=C(CN1CCOCC1)Nc1c(Cl)cc(Cl)cc1Cl,-2.42%
17,Cc1cc(N2CCN(C)CC2)nc2ccc(NC(=S)N3CCOCC3)cc12,-7.15%
18,CN(Cc1ccc2nsnc2c1)Cc1nc(Cc2cccc(F)c2)no1,5.24%
19,O=C(N/N=C/c1cccc([N+](=O)[O-])c1)C1CC(=O)N(c2ccc(Br)cc2)C1 (stereo not given),0.4%
20,NC(=O)c1ncc(C(F)(F)F)cc1Oc1ccc(F)cc1,-8.91%
21,CCN1CN(Cc2ccccc2)CNC1=S,-12%
22,COc1cc(OC)c(C2=NOC(C(=O)Nc3c(C)n(C)n(-c4ccccc4)c3=O)C2)cc1Cl (stereo not given),5.19%
23,O=[N+]([O-])c1ccccc1SNc1ccccn1,-1.62%
24,CCOc1ccc(-c2c(C)n([O-])c3c([n+]2=O)CCCC3)cc1,-3.86%

row,SMILES,inhibition
1,O=C(COc1nc2ccccc2nc1N1CCOCC1)NCC(F)(F)F,-0.08%
2,COc1cc2c(cc1OC)C(Nc1ccc(S(N)(=O)=O)cc1)=NC(C)(C)C2,-5.13%
3,COc1ccc(NC(=O)CCNS(=O)(=O)c2ccc3c(c2)c(=O)n(C)c(=O)n3C)cc1OC,-3.26%
4,O=C(NC1(C(F)(F)F)NC(=O)N(C2CCCCC2)C1=O)c1ccco1 (stereo not given),-4.49%
5,CCCCn1nc(C(=O)OCC(=O)Nc2sccc2C(N)=O)c2ccccc2c1=O,4.31%
6,CCc1ccc(-c2cc(C(=O)NN3CCN(C)CC3)c3ccccc3n2)cc1,6.48%
7,C/C(N)=C(/C#N)C(=O)COC(=O)c1cc(-c2cccc(Br)c2)nc2ccccc12,-0.94%
8,C=CCn1cc(-c2cccc(C(F)(F)F)c2)cc(C#N)c1=O,7.22%
9,COc1cccc(C2SCC(=O)N2c2cccc(C)c2)c1OC (stereo not given),-7.34%
10,O=[N+]([O-])c1cc(S(=O)(=O)N2CCCC2)ccc1NN=C1CCCC1,2.42%
11,O=C(OC1CCOC1=O)c1cccc(S(=O)(=O)Nc2ccc(F)cc2)c1 (stereo not given),1.98%
12,COc1ccc(NC(=S)NCc2cccs2)c(OC)c1,7.19%
13,Cc1onc(C(=O)NN)c1C(=O)N1CCN(C(c2ccccc2)c2ccccc2)CC1,6.23%
14,Cc1ccc(NC(=O)Cn2c(=O)n(CCC(=O)NC3CCN(Cc4ccccc4)CC3)c(=O)c3ccccc32)cc1,0.69%
15,C/C(=N\OCC(=O)Nc1ccc(Br)cc1)c1cccs1,-6.23%
16,CCN(CC)CCOCCOc1ccc(Cl)c2ccccc12,-3.28%
17,Cc1ccc(NC(=S)N(CCCN2CCC(C)CC2)Cc2ccco2)cc1,2.06%
18,O=C(/C=C/c1ccc2c(c1)OCO2)NCc1cn2cc(Cl)ccc2n1,-5.4%
19,Cc1cc(/C=C(/C#N)C(=O)Nc2ccc(Cl)cc2)c(C)n1-c1cccnc1,1.34%
20,CC1CCN(c2ccc(C(=O)NCc3ccc4c(c3)OCO4)cc2[N+](=O)[O-])CC1,0.75%
21,CCC(=O)NC(=S)Nc1ccc(NC(=O)c2ccco2)c(Cl)c1,-0.32%
22,COc1ccc(-c2ccc(CCC(=O)O)n2-c2ccc(O)cc2)cc1,-3.57%
23,O=C(CN1C(=O)NC2(CCCCCC2)C1=O)NC1CC1,-5.29%
24,CCc1c(C)nc2c(OC)cccc2c1Cl,-2.35%

row,SMILES,inhibition
1,CC(=O)Nc1ccc(S(=O)(=O)N(CCc2ccccc2)CC(=O)N/N=C/c2ccc(C(=O)O)cc2)cc1,5.13%
2,O=C(Cc1c[nH]c2ccccc12)N/N=C/c1cccc(F)c1,12.4%
3,CN1CCN(C(c2cc3cc4c(cc3[nH]c2=O)OCCO4)c2nnnn2C2CCCC2)CC1 (stereo not given),-0.35%
4,CCN1/C(=C\c2ccc3ccccc3[n+]2CC)Sc2cc(C)ccc21,-5.46%
5,CCOc1ccc(N2C(=O)Nc3ccccc3C2(O)C(=O)NCc2ccco2)cc1 (stereo not given),-4.75%
6,CCc1cc(C(N)=O)c(NC(=O)c2ccc(OC)cc2)s1,-8.2%
7,Cc1ccc(C(=O)CNc2ccc(F)cc2)cc1,-19.1%
8,COc1ccc(S(=O)(=O)N2CCN(C(=O)NC3CCCCC3)CC2)cc1,-1.15%
9,CC(C)CC(CO)N1CCN(C(=O)c2ccc(Cl)cc2Cl)CCC1=O (stereo not given),-14%
10,CN(C)/C=C(\C#N)C(=O)c1cccnc1Oc1cccc(F)c1,5.99%
11,Cc1cc(C(=O)NNC(=S)NC(C)c2ccccc2)cs1 (stereo not given),5.7%
12,Cc1nnsc1C(=O)Nc1cccc(Cl)c1C,-5.78%
13,COc1ccc(CCNC(=O)COC(=O)C2CCCCC2)cc1,1.52%
14,c1ccc(-c2csc(N3CCc4ccccc4C3)n2)cc1,-5.96%
15,CC(=O)c1ccc(Oc2cc(C)nc(-n3nc(C)cc3C)n2)cc1,-3.62%
16,OC(CNCc1ccc(Cl)c(Cl)c1)c1ccccc1 (stereo not given),-3.03%
17,COCCSc1nnc(NC(=O)c2cc(OC)c(OC)cc2[N+](=O)[O-])s1,-3.97%
18,Cc1ccc(S(=O)(=O)Cc2cc(-c3ccc(Cl)cc3)no2)cc1,-1.03%
19,CCCCCC(=O)NC(=S)NNC(=O)c1ccc([N+](=O)[O-])cc1,-0.76%
20,Brc1c(CSc2nncc3ccccc23)nc2ccccn12,7.29%
21,N#Cc1cccc(Nc2c3c(nc4ccccc24)CCCC3)c1,1.12%
22,COc1ccc(S(=O)(=O)Nc2cccnc2)c(Cl)c1Cl,-2.39%
23,Cc1ccc(NC(=O)Nc2nnc(-c3ccncc3)s2)cc1,2.87%
24,OCCCC1CCCCN1Cc1nc(Cc2ccccc2Cl)no1 (stereo not given),0.81%

row,SMILES,inhibition
1,COC(=O)C1=C(C)N(c2ccc(C)cc2)/C(=C/c2ccc(O)cc2)C1=O,1.38%
2,CC(C)c1ccc(-c2noc(C3CCCN(S(C)(=O)=O)C3)n2)cc1 (stereo not given),0.73%
3,CCc1nnc(NC(=O)CSc2nc(SC)ns2)s1,1.32%
4,COc1ccc(NC(=O)c2sc(N3CCOCC3)nc2-c2ccccc2)c(OC)c1,-1.24%
5,Cc1ccc(O)c(-c2cc(C(=O)NCc3ccccc3)[nH]n2)c1,-6.87%
6,COc1cccc2cc(/C(C)=N/NC(=O)c3ccco3)oc12,5.6%
7,O=C(CCCc1ccccc1)NCc1ccccc1,-6.66%
8,C/C(CC(=O)Nc1cccc(C(F)(F)F)c1)=N\NC(=O)C(=O)NCC(C)C,3.3%
9,COC(=O)NNC(=O)C1CCC(C)CC1 (stereo not given),-3.54%
10,Cc1ccc(/C=C/C(=O)Nc2cc(S(=O)(=O)N3CCCCCC3)ccc2OCC(F)(F)F)o1,-9.11%
11,O=Cc1ccc(Oc2cccc(C(F)(F)F)c2)nc1,7.02%
12,O=C(NCCCN1CCOCC1)c1ccc(N2CCCC2)c([N+](=O)[O-])c1,-1.03%
13,Cc1cc(N/N=C/c2ccccc2F)c2ccccc2n1,4.69%
14,CCN(CC(=O)Nc1ccccc1OC)C(=O)Cn1cnc2ccccc2c1=O,7.55%
15,CCOc1cc2[nH]c(=S)n(Cc3ccc(C(=O)NCCOC)cc3)c(=O)c2cc1OCC,-4.22%
16,Cc1nc(-c2ccc(Cl)cc2)sc1C(=O)CBr,2.56%
17,O=C(CC1SC(=Nc2ccccc2F)N(CCN2CCOCC2)C1=O)Nc1ccc(F)cc1F (stereo not given),1.23%
18,CCCCC(=O)Nc1ccc(C(=O)Nc2cc(C(F)(F)F)ccc2Cl)cc1,-1.39%
19,N#Cc1ccc(-c2nc3cc(C#N)c(C#N)cc3nc2-c2ccccc2)cc1C#N,9.6%
20,Cc1cccc(/C(N)=N/OC(=O)c2ccccc2Cl)c1,-1.38%
21,Cc1ccc2nsnc2c1NC(=O)c1ccccc1[N+](=O)[O-],-3.06%
22,Cc1cccc(NS(=O)(=O)c2ccc(C)c(C(N)=O)c2)c1,-2.59%
23,Nc1cccc(-c2cc(-c3ccccc3)nc(-c3cccc(N)c3)n2)c1,-18.9%

# Source: PubChem BioAssay AID797 (University of Pittsburgh Molecular Library Screening Center, 2007)
